# HepG2 tox = qHTS for Inhibitors of TGF-b: Cytotox Counterscreen; HepG2 CAGA-GFP viability, ATP luminescence, 18 h; Potency, µM (series often up to 46.1 µM), most hits filed as cytotoxic; 0.76% of 410,000 active; AID 588856, 2011
#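 HepG2 CAGA-GFP cells (1000/well, DMEM with 1% FBS) received compound, then TGF-beta at 500 pg/mL final, and were incubated 18 hours at 37 degrees C. Viability was read by CellTiter-Glo luminescence. Media-only wells were set as complete cell-killing and DMSO as no toxicity.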
# S-ASM inh = Inhibitors of Secretory Acid Sphingomyelinase (S-ASM): qHTS. Sphingomyelin phosphodiesterase (Homo sapiens), P17405. placental ASM, HMU-PC fluorogenic substrate, 60 min. Potency, µM (titrated, usually from 57.5 µM), usual class: inhibitors. 0.006% of 340,000 active. AID 504937, 2011
# Target sequence (P17405 47-631 limits assumed): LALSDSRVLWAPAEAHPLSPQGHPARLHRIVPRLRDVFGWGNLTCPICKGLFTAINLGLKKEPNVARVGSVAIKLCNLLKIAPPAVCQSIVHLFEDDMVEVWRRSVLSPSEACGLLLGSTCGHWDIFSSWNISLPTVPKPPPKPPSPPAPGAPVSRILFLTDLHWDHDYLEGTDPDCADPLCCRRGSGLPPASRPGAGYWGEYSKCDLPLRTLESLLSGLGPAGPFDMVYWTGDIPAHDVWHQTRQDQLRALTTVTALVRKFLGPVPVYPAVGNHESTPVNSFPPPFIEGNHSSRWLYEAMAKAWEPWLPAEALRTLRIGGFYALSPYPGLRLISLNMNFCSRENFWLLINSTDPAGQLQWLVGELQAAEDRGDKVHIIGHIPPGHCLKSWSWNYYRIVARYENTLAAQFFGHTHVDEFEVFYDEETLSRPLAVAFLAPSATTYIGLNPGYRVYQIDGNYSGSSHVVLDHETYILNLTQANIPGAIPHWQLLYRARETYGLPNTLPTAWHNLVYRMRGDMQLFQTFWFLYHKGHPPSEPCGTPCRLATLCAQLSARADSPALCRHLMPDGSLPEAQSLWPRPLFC
#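 Fluorogenic HMU-PC substrate (9 uM final) is turned over by placental ASM in 60 min at 37 C after a 10 min compound preincubation. Reaction ended by alkaline stop (pH 10), with fluorescence read at 386/447 nm.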
# TDP1 cell noCPT = qHTS for Inhibitors of human tyrosyl-DNA phosphodiesterase 1 (TDP1): qHTS in cells in absence of CPT. DT40 Tdp1-/- hTDP1 cells, no CPT, ATP luminescence, 48 h. Potency, µM (titrated, usually from 46.2 µM), hits mostly inhibitors. 15% of 420,000 active. AID 686978, 2013; also: nearly all actives have a fitted effect of over 55% in size
#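 Readout: luminescence from CellTiter-Glo after 30 min in the dark at RT. Cells: DT40 Tdp1-/- with stable hTDP1, 400/well. Exposure: compounds alone, ≥48 hr, 37 °C.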
# IL1B secr inh = qHTS for Inhibitors of Inflammasome Signaling: IL-1-beta AlphaLISA Primary Screen | THP-1 LPS/ATP IL-1B secretion, AlphaLISA, 16 h; stronger effect = lower value | activity change, % at 57.5 µM | 4.7% of 360,000 active; in the data active = activity change below about -50%; inconclusive = mostly about -30% to -49%
#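 THP-1 cells pretreated 1 hr with compounds (up to 57.5 uM final), then stimulated with LPS (250 ng/mL final) plus ATP (1.25 mM final); secreted IL-1B measured by AlphaLISA after 16 hr, decreased signal indicating inhibition.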
# TDP1 cell CPT = qHTS for Inhibitors of human tyrosyl-DNA phosphodiesterase 1 (TDP1): qHTS in cells in presence of CPT | chicken DT40 Tdp1-/-;hTDP1 cells + 20 nM CPT, ATP luminescence, 48 h | Potency, µM (top dose mostly 46.2 µM), actives largely listed as inhibitors | 12% of 420,000 active; also: nearly all actives have a fitted effect of over 55% in size
#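 Chicken DT40 Tdp1-/- cells complemented with human TDP1, 400 cells/well, exposed to compounds plus 20 nM camptothecin for at least 48 h at 37 C; viability read as ATP content by CellTiter-Glo luminescence.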
# TGFb inhibitor = qHTS for Inhibitors of TGF-b; HepG2 CAGA-GFP TGF-b/SMAD3 reporter, GFP fluorescence, 18 h; TGF-beta stimulated, 500 pg/mL final; Potency, µM (highest dose often 46.1 µM), actives largely listed as inhibitors; 1.2% of 410,000 active; also: nearly all actives have a fitted effect of over 65% in size
#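 Inhibition was scored as loss of TGF-beta-induced (500 pg/mL final, 18 hours, 37 degrees C) GFP in HEPG2 cells carrying a CAGA-GFP reporter, in DMEM with 1% FBS. Well GFP was summed per cell; Activity was normalised to unstimulated and stimulated DMSO wells, then concentration-response fitting.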
# Numbers stand for hits; . = inactive; ? = inconclusive; / = no result shown; ! = not confirmed by another sample. Most compounds without a hit are left out; they make up all but 19% or so of the library. Unless noted, calls follow the shape of the dose curve; as a rule, active = well fitted curve in the direction sought with a large enough effect; inconclusive = small, poorly fitted or top-dose-only effect, or another doubt; inactive = no such curve, though single readings can be large; an effect the other way counts as inactive or inconclusive.
SMILES,HepG2 tox,S-ASM inh,TDP1 cell noCPT,IL1B secr inh,TDP1 cell CPT,TGFb inhibitor
CC1CCc2[nH]c3ccc(C(=O)N(C)CC(=O)Nc4ccccc4C(F)(F)F)cc3c2C1 (configuration not stated),.,.,?,.,?,?
Cc1ccc(C)c(N2CCN(C(=O)C34CC5CC(C3)CC(n3nnc(C)n3)(C5)C4)CC2)c1,.,.,7.31µM,?,6.51µM,?
CCC(C(=O)N1CCC(C(N)=O)CC1)n1nc(C)n2c(cc3occc32)c1=O (configuration not stated),.,.,.,.,.,.
Cc1c(C(=O)Oc2cccc3cccnc23)oc2ccccc12,11.2µM,.,?,?,?,?
CCOc1ccc2nc(NC(=O)C3CCCN(S(=O)(=O)c4cccs4)C3)sc2c1 (configuration not stated),.,.,?,-57.7,?,.
COc1ncc2nc(-c3ccc(F)cc3)c(=O)n(CCC#N)c2n1,/,/,.,/,.,/
CCOC(=O)c1cnc(SCC(=O)Nc2cc(C(F)(F)F)ccc2N2CCOCC2)nc1N,.,.,.,.,.,.
Cc1cccc(-n2cnc(C(=O)N/N=C\c3ccc(Br)cc3)c2)n1,.,.,.,.,.,.
CCOC(=O)c1c(C)oc2ncnc(N3CCN(c4ccccc4F)CC3)c12,.,/,13µM,/,18µM,.
COc1cc(C(N)=O)cc(Br)c1OCc1ccccc1,.,.,?,.,?,.
O=C(c1ccc2c(Cl)c3c(nc2c1)CCCC3)N1CCN(c2ccccc2)CC1,.,/,.,/,.,.
Cc1cccc(NC(=O)C(NS(=O)(=O)c2ccc3c(c2)oc(=O)n3C)C(C)C)c1 (configuration not stated),.,/,.,/,.,.
CCOC(=O)C1CCCN(C(=O)c2ccccc2NC(=O)c2nsc3ccccc23)C1 (configuration not stated),.,/,?,/,16.4µM,.
Cc1ccc(NC(=O)Cn2nc(Cc3ccncc3)c3ccccc3c2=O)c(Cl)c1,.,/,.,/,.,?
O=C(Nc1c(Cl)ccc2nsnc12)c1ccc(Br)o1,.,/,.,.,.,.
N[C@H](C(=O)O)c1cc(O)cc(O)c1,/,/,.,/,?,/
COc1ccc(CCn2c(-n3nc(C)cc3C)nc3c2c(=O)[nH]c(=O)n3C)cc1,.,.,1.64µM,.,1.84µM,.
COc1ccc(/C(C)=N/N=C(N)N)c(OC)c1,.,.,.,.,18µM,.
Cc1cc(C(=O)N2CCN(c3ccc(C(F)(F)F)cn3)CC2)c(C)o1,.,.,10.3µM,.,?,.
Cc1nnc2sc(SCc3cccc(Cl)c3)nn2c1=O,.,.,?,-100,.,.
CCOc1ccc(S(=O)(=O)N2CCCCC2)cc1NC(=O)C1CCCC1,.,/,?,.,.,.
Cc1ccc2cc(CN(CCN3CCCC3)C(=O)Nc3ccc(F)cc3)c(=O)[nH]c2c1C,.,.,18µM,?,23µM,.
Cn1c(=O)c2c(SCC(=O)NCc3ccco3)nc(CC(C)(C)C)nc2n(C)c1=O,.,.,18µM,.,?,.
COc1ccccc1N1CCN(c2nnc(-c3ccc(F)cc3)c3ccccc23)CC1,.,.,20.6µM,.,?,.
COc1cc2nc3n(c(=O)c2cc1OC)-c1cc2ccccc2cc1C(=O)NC3Cc1ccccc1 (configuration not stated),.,/,16.4µM,.,?,.
SMILES,HepG2 tox,S-ASM inh,TDP1 cell noCPT,IL1B secr inh,TDP1 cell CPT,TGFb inhibitor
C=CCOc1ccc2c(c1)CCC1C2CCC2(C)C(O)C(O)CC12 (configuration not stated),.,?,?,-75,?,?
CC(C)(C)c1cccc(Cn2nnc3ccccc32)c1O,.,.,20.6µM,.,29.1µM,?
Cc1ccc(C(=O)N2CCc3cc(CNC(=O)COc4ccccc4)ccc32)cc1,.,/,11.6µM,/,13µM,?
O=C(c1ccc2c(c1)N(Cc1cccc(Cl)c1)C(=O)c1ccccc1S2(=O)=O)N1CCCCCC1,.,/,23.1µM,/,18.4µM,?
CCc1ccc(NC(=O)Nc2cccs2)cc1,.,.,15µM,.,21µM,.
COc1ccccc1N1CCN(c2ncc3c(n2)CCN(Cc2ccc(C)s2)C3)CC1,.,/,?,/,?,.
CC1CCCN(S(=O)(=O)c2ccc(C(=O)Nc3nnc(C4CC4)o3)cc2)C1 (configuration not stated),.,.,?,.,18.4µM,.
CN(c1ccccc1)S(=O)(=O)c1cccc(NC(=O)CSc2ncn[nH]2)c1,.,.,5.8µM,.,8.2µM,.
O=C(NC1CCCC1)C(c1ccccc1)n1c(CSCCOc2ccccc2)nc2ccccc21 (configuration not stated),/,/,16.4µM,.,?,/
Cc1cccc(NC(=O)c2cc3c([nH]c4ccccc43)c(C)n2)c1C,.,.,?,.,6.51µM,.
NNc1nnc2c3cc(F)ccc3n(CCc3ccccc3)c2n1,.,.,16.4µM,.,?,.
COC(=O)[C@H]1[C@@H](C)N(Cc2ccccc2)C(=O)N[C@H]1c1ccccc1,.,.,.,.,.,.
O=C(COC(=O)c1n[nH]c2ccccc12)NC(=O)NC12CC3CC(CC(C3)C1)C2,.,.,9.2µM,.,13µM,.
CC(C)(C)c1ccc(S(=O)(=O)NC(=O)C2(C)CCN2C(=O)Cc2cccs2)cc1 (configuration not stated),.,/,.,.,.,.
CCOC(=O)[C@]12CCC=C1N(CCC1=CCCCC1)C(=O)[C@H](CC(=O)NCc1cccc(C(F)(F)F)c1)C2,/,/,21µM,.,?,/
Cc1cccc(C)c1NC(=O)CC12CCCN1CCC2,/,/,.,/,?,/
COCCNc1nc2cc(-c3cccc(Cl)c3)sc2c(=O)n1C,.,/,?,.,?,.
C[C@@H](c1ccccc1)N1C[C@H]2CCCN2c2cc(Br)ccc2S1(=O)=O,.,.,?,.,18µM,?
NC(CCc1ccccc1)c1csc(Nc2cnccn2)n1 (configuration not stated),.,/,13µM,.,23µM,.
CCN1CCc2c(sc(NC(=O)c3ccc(S(=O)(=O)N(CC)c4ccccc4)cc3)c2C(N)=O)C1,.,.,14.6µM,-95.8,?,.
COc1ccc(S(=O)(=O)Nc2ccc3c(c2)C(=O)N([C@H](C)CO)C[C@H](C)[C@@H](CN(C)C(=O)Nc2c(C)noc2C)OCCCC[C@H](C)O3)cc1,.,/,.,.,.,.

# Source: PubChem BioAssay (National Center for Advancing Translational Sciences (NCATS))
